Four molecules from PubChem BioAssay AID2172 (The Scripps Research Institute Molecular Screening Center, 2009) can be followed below.

Structures are written as SMILES. The list shows a part of the results. A number with no mark means an inactive call. No rule for the calls is given here.

The assay can be described thus: DNA intercalator displacement (FID) – biochemical, fluorescence, counter-screen for HCV NS3 helicase inhibitor project, dose response (AID 2172). The following applies: fluorescent intercalator displacement from DNA. (A counterscreen serves to expose hits that act by an unwanted route or on another target.)
Consider `Cc1ccc(/C=C/C(=O)Nc2ccc([N+](=O)[O-])c(NC(=O)/C=C/c3ccc(C)o3)c2)o1`, for which the IC50 is above 79.4 µM.
In the case of `Cc1cc(N2C(=O)C(O)=C(C(=O)c3ccc(C)o3)C2c2ccc(OCc3ccccc3)cc2)no1` (centres undefined), the IC50 is above 79.4 µM.
As for `Cc1cc(O)c(C(=O)/C=C/c2c(F)c(F)c(F)c(F)c2F)c(=O)o1`, the IC50 is above 79.4 µM.
For the molecule `CC(Oc1ccccc1)C(=O)Nc1oc(-c2ccco2)c(-c2ccco2)c1C#N` (centres undefined), the IC50 was above 79.4 µM.

As a reminder, the IC50 is the midpoint of a concentration-inhibition curve.
